In PMC8384837, “Expanding the binding specificity for RNA recognition by a PUF domain” one finds binding signal data, which are given here for twelve sequences.

Positions count from the first letter of the chain named.

What all share (test): yeast three-hybrid, YBZ-1, SC-Leu-His + 0.5 mM 3-AT, 4 days
Conditions in all cases: tags: N-Gal4 AD-HA kept; label: inside an RPR1-promoter hybrid RNA with tandem MS2 sites; ssRNA

In one experiment the target is PUM1 PUF domain R1-KAR (Homo sapiens, UniProt Q14671 828-1176, S863K;R864A;Q867R). The gist of the method: (§1)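 Pumilio-1 PUF domain libraries, randomized at the three base-contacting residues of each repeat, were co-expressed with matching RNA elements from a centromeric plasmid in strain YBZ-1, which carries a LexA–MS2 coat fusion and a HIS3 reporter. Transformants grew for four days on SC-Leu (input) or on SC-Leu-His + 0.5 mM 3-AT (selection), and the repeat regions were PCR-amplified and Illumina-sequenced. The interaction score is the log change in variant frequency from input to selection. That logarithm is base 2, with a pseudocount of 1 where a variant was absent.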

Another experiment deals with PUM1 PUF domain R4-ACC (Homo sapiens, UniProt Q14671 828-1176, N971A;H972C;Q975C). In outline: as §1
In another experiment the target is T1, PUM1 PUF domain R6-TFT (Homo sapiens, UniProt Q14671 828-1176, N1043T;Y1044F;Q1047T).
T1 sequence: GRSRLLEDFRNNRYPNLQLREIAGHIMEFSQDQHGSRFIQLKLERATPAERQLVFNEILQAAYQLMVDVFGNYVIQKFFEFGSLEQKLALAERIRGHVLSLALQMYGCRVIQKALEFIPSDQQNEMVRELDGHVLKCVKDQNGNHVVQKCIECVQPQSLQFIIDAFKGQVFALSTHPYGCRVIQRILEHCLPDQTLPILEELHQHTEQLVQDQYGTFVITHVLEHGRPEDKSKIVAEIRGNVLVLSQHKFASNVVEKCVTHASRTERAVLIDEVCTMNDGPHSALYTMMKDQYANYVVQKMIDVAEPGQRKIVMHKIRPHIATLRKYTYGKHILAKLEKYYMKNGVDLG
The gist of the method:
as §1

The next experiment has as its target PUM1 PUF domain R4-PYT (Homo sapiens, UniProt Q14671 828-1176, N971P;H972Y;Q975T). In outline: as §1
In a further experiment the target is PUM1 PUF domain R5-FFV (Homo sapiens, UniProt Q14671 828-1176, C1007F;R1008F;Q1011V). In outline: as §1
Another experiment addresses PUM1 PUF domain R4-WSA (Homo sapiens, UniProt Q14671 828-1176, N971W;H972S;Q975A). The gist of the method:
as §1

Another experiment has as its target PUM1 PUF domain R5-RYK (Homo sapiens, UniProt Q14671 828-1176, C1007R;R1008Y;Q1011K). In outline: as §1
Another experiment has as its target PUM1 PUF domain R3-ERS (Homo sapiens, UniProt Q14671 828-1176, C935E;Q939S). The gist of the method:
as §1

A further experiment deals with PUM1 PUF domain R4-TNG (Homo sapiens, UniProt Q14671 828-1176, N971T;H972N;Q975G). The gist of the method: as §1
In another experiment the target is PUM1 PUF domain R4-HRV (Homo sapiens, UniProt Q14671 828-1176, N971H;H972R;Q975V). The gist of the method:
as §1

Another experiment has as its target PUM1 PUF domain R4-LHS (Homo sapiens, UniProt Q14671 828-1176, N971L;Q975S). In outline:
as §1

For the next experiment, the target named is PUM1 PUF domain R1-KGQ (Homo sapiens, UniProt Q14671 828-1176, S863K;R864G). In outline:
as §1

Another experiment has as its target PUM1 PUF domain R5-NRR (Homo sapiens, UniProt Q14671 828-1176, C1007N;Q1011R). The gist of the method:
as §1

The target in a further experiment is PUM1 PUF domain R5-KGW (Homo sapiens, UniProt Q14671 828-1176, C1007K;R1008G;Q1011W). The gist of the method:
as §1

The target of another experiment is PUM1 PUF domain R5-SLH (Homo sapiens, UniProt Q14671 828-1176, C1007S;R1008L;Q1011H). The gist of the method: as §1
Another experiment addresses PUM1 PUF domain R8-CYP (Homo sapiens, UniProt Q14671 828-1176, N1122C;Q1126P). The gist of the method: as §1
Another experiment deals with PUM1 PUF domain R8-MYW (Homo sapiens, UniProt Q14671 828-1176, N1122M;Q1126W). The gist of the method: as §1
A further experiment concerns the target PUM1 PUF domain R1-RMQ (Homo sapiens, UniProt Q14671 828-1176, S863R;R864M). The gist of the method:
as §1

In a further experiment the target is T2, PUM1 PUF domain R6-TWV (Homo sapiens, UniProt Q14671 828-1176, N1043T;Y1044W;Q1047V).
T2 sequence: T1 sequence with F217W, T220V
The gist of the method: as §1

In the next experiment the target is PUM1 PUF domain R2-VFV (Homo sapiens, UniProt Q14671 828-1176, N899V;Y900F;Q903V). The gist of the method: as §1

Regarding “GGCUAGAACUAGUGGAUCCCCCGGCGCCCGGCGGCUCGAGCCCGGGUAAGUGUAAAUAGUCUGCAUGCCGCCGGGCGCCAUGCCUGCAGGUCGACUCUAGAAAACAUG”, the binding signal was 2.23 log2 enrichment (interaction score) in the experiment with PUM1 PUF domain R1-KAR; 2.56 log2 enrichment (interaction score) with PUM1 PUF domain R4-ACC; 3.71 log2 enrichment (interaction score) with PUM1 PUF domain R6-TFT; 4.57 log2 enrichment (interaction score) in the experiment with PUM1 PUF domain R4-PYT; 2.23 log2 enrichment (interaction score) with PUM1 PUF domain R5-FFV; 1.33 log2 enrichment (interaction score) with PUM1 PUF domain R4-WSA. Besides, the binding signal in the experiment with PUM1 PUF domain R5-RYK is 3.8 log2 enrichment (interaction score).
As for “GGCUAGAACUAGUGGAUCCCCCGGCGCCCGGCGGCUCGAGCCCGGGUAAGUGUAAGUAGUCUGCAUGCCGCCGGGCGCCAUGCCUGCAGGUCGACUCUAGAAAACAUG”, the binding signal in the experiment with PUM1 PUF domain R3-ERS is 2.54 log2 enrichment (interaction score).
Take “GGCUAGAACUAGUGGAUCCCCCGGCGCCCGGCGGCUCGAGCCCGGGUAAGUGUAUAUAGUCUGCAUGCCGCCGGGCGCCAUGCCUGCAGGUCGACUCUAGAAAACAUG”: the binding signal was 2.66 log2 enrichment (interaction score) in the experiment with PUM1 PUF domain R4-TNG; 2.89 log2 enrichment (interaction score) with PUM1 PUF domain R4-HRV; 7.53 log2 enrichment (interaction score) with PUM1 PUF domain R4-PYT; 3.86 log2 enrichment (interaction score) with PUM1 PUF domain R4-LHS; 2.96 log2 enrichment (interaction score) with PUM1 PUF domain R4-WSA.
“GGCUAGAACUAGUGGAUCCCCCGGCGCCCGGCGGCUCGAGCCCGGGUAAGUGUAAAUGGUCUGCAUGCCGCCGGGCGCCAUGCCUGCAGGUCGACUCUAGAAAACAUG”: the binding signal with PUM1 PUF domain R1-KGQ is 2.56 log2 enrichment (interaction score).
“GGCUAGAACUAGUGGAUCCCCCGGCGCCCGGCGGCUCGAGCCCGGGUAAGUGUCAAUAGUCUGCAUGCCGCCGGGCGCCAUGCCUGCAGGUCGACUCUAGAAAACAUG”: the results for the binding signal with PUM1 PUF domain R5-NRR, in the experiment with PUM1 PUF domain R5-KGW and with PUM1 PUF domain R5-RYK were 6.16 log2 enrichment (interaction score), 3.14 log2 enrichment (interaction score) and 4.4 log2 enrichment (interaction score), respectively.
For the sequence “GGCUAGAACUAGUGGAUCCCCCGGCGCCCGGCGGCUCGAGCCCGGGUAAGUGUAAAUUGUCUGCAUGCCGCCGGGCGCCAUGCCUGCAGGUCGACUCUAGAAAACAUG”, the binding signal is 6.7 log2 enrichment (interaction score) with PUM1 PUF domain R1-KAR and 5.42 log2 enrichment (interaction score) with PUM1 PUF domain R1-KGQ.
For “GGCUAGAACUAGUGGAUCCCCCGGCGCCCGGCGGCUCGAGCCCGGGUAAGUGUGAAUAGUCUGCAUGCCGCCGGGCGCCAUGCCUGCAGGUCGACUCUAGAAAACAUG”, the binding signal in the experiment with PUM1 PUF domain R5-SLH was 3.2 log2 enrichment (interaction score).
Take “GGCUAGAACUAGUGGAUCCCCCGGCGCCCGGCGGCUCGAGCCCGGGUAAGCGUAAAUAGUCUGCAUGCCGCCGGGCGCCAUGCCUGCAGGUCGACUCUAGAAAACAUG”: the binding signal in the experiment with PUM1 PUF domain R8-CYP is 4.27 log2 enrichment (interaction score); with PUM1 PUF domain R8-MYW, 2.44 log2 enrichment (interaction score).
For the sequence “GGCUAGAACUAGUGGAUCCCCCGGCGCCCGGCGGCUCGAGCCCGGGUAAGUGUAAAUCGUCUGCAUGCCGCCGGGCGCCAUGCCUGCAGGUCGACUCUAGAAAACAUG”, the binding signal with PUM1 PUF domain R1-KGQ was 4.94 log2 enrichment (interaction score); with PUM1 PUF domain R1-RMQ, 5.34 log2 enrichment (interaction score).
For the sequence “GGCUAGAACUAGUGGAUCCCCCGGCGCCCGGCGGCUCGAGCCCGGGUAAGUGAAAAUAGUCUGCAUGCCGCCGGGCGCCAUGCCUGCAGGUCGACUCUAGAAAACAUG”, in the experiment with PUM1 PUF domain R6-TWV, the binding signal is 2.6 log2 enrichment (interaction score).
For “GGCUAGAACUAGUGGAUCCCCCGGCGCCCGGCGGCUCGAGCCCGGGUAAGUGUACAUAGUCUGCAUGCCGCCGGGCGCCAUGCCUGCAGGUCGACUCUAGAAAACAUG”, the binding signal with PUM1 PUF domain R4-TNG was 0.22 log2 enrichment (interaction score); with PUM1 PUF domain R4-HRV it was 1.98 log2 enrichment (interaction score); with PUM1 PUF domain R4-PYT, 6.02 log2 enrichment (interaction score); in the experiment with PUM1 PUF domain R4-WSA, 2.8 log2 enrichment (interaction score).
In the case of “GGCUAGAACUAGUGGAUCCCCCGGCGCCCGGCGGCUCGAGCCCGGGUAAGUGUAAAAAGUCUGCAUGCCGCCGGGCGCCAUGCCUGCAGGUCGACUCUAGAAAACAUG”, in the experiment with PUM1 PUF domain R2-VFV, the binding signal was 5.17 log2 enrichment (interaction score).
